{
  "source": "PubChem BioAssay",
  "note": "A number with no mark means an inactive call. The rule behind the calls is not given here.",
  "data": [
    {"assay": "blockers of DNA damage checkpoint Chk1 activation – imaging, HeLa, hydroxyurea, phospho-Chk1 antibody, percent positive cells, primary screen (AID 1186)", "conditions": "hydroxyurea-induced phospho-Chk1 immunofluorescence imaging, higher = more signal", "values": [
      {"smiles": "COC(=O)c1c(CC[C@@H](CO)NC(=O)N2CCC[C@H]2Cn2cc(Cc3ccccc3)nn2)oc(C(C)=O)c1C(=O)OC", "z-score": -0.358},
      {"smiles": "O=C(NCc1ccccc1)[C@@H]1c2ccccc2C(=O)N(Cc2ccccc2C(F)(F)F)[C@H]1c1ccc(CO)cc1", "z-score": -0.496},
      {"smiles": "O=C(NCCCCCNC(=O)/C(Cc1ccccc1)=N/O)OCc1ccccc1", "z-score": -0.466},
      {"smiles": "C=C[C@@H](COC(C)=O)N(C(=O)OC(C)(C)C)S(=O)(=O)c1ccc(Br)cc1", "z-score": -0.506},
      {"smiles": "CCOC(=O)C[C@H]1[C@H](OC(=O)c2ccccc2-c2ccccc2)[C@@H](NC(=O)c2ccc(-c3ccccc3)cc2)c2cc(OCCCO)ccc2N1C(=O)c1ccc2ccccc2n1", "z-score": -0.145},
      {"smiles": "CCOC(=O)C[C@H]1[C@H](OC(=O)c2cc3ccccc3oc2=O)[C@@H](NC(=O)Cc2ccc(OC)cc2)c2cc(OCCCO)ccc2N1C(=O)c1ccc2ccccc2n1", "z-score": 0.134},
      {"smiles": "O=C1O[C@H](c2ccccc2)[C@H](c2ccccc2)N2[C@H]1[C@@H](C(=O)Nc1nc3ccccc3s1)[C@]1(C(=O)Nc3ccc(C#CC4(O)CCCCCC4)cc31)[C@H]2c1ccccc1OCCO", "z-score": 0.66},
      {"smiles": "COC(=O)[C@@]1(Cc2ccccc2N=[N+]=[N-])N=C(c2ccc(OCCCO)cc2)O[C@H]1c1ccccc1N=[N+]=[N-]", "z-score": -0.362},
      {"smiles": "CC(c1ccccc1)C(O)C1C=CC2C(=O)N(c3ccccc3)C(=O)C2N1Nc1ccc([N+](=O)[O-])cc1", "note": "(stereo unspecified)", "z-score": 0.433},
      {"smiles": "CN1C(=O)C2C=CC(C(O)c3ccc(F)cc3)N(Nc3ccccc3)C2C1=O", "note": "(stereo unspecified)", "z-score": 0.264},
      {"smiles": "CCCC[C@@H]1C[C@H]1[C@@H](NC(=O)Cc1ccccc1)c1ccc(-c2ccccc2)cc1", "z-score": -0.584},
      {"smiles": "O=C1C[C@@](C(=O)NCCN2CCOCC2)(c2ccc([N+](=O)[O-])cc2)[C@@H](c2ccc(CO)cc2I)N1C1CCCCC1", "z-score": 0.0213},
      {"smiles": "COC(=O)[C@@]1(Cc2ccc(F)cc2)[C@H]2c3cc(C(=O)N4CCCC4)n(CCc4ccc(O)c(O)c4)c3C[C@H]2CN1C(=O)c1ccccc1", "z-score": 0.333},
      {"smiles": "COC(=O)C(CC#Cc1ccc2c(c1)[C@]1(C(=O)N2)[C@H](c2ccccc2OCCO)N2[C@H](c3ccccc3)[C@H](c3ccccc3)OC(=O)[C@H]2[C@@H]1C(=O)NC[C@H](O)c1ccccc1)C(=O)OC", "z-score": -0.124},
      {"smiles": "COc1ccc(-c2nc(-c3ccccc3)c3c(c2C)CO[Si]3(C(C)C)C(C)C)cn1", "z-score": 0.0411},
      {"smiles": "C=CCC(OC(C)=O)[C@@H]1[C@@H](N(Cc2cc3ccccc3o2)C(=O)c2ccc(C)cc2)c2cc(OCCCO)ccc2N1C(=O)Cc1ccc(OC)cc1", "note": "(stereo partly specified)", "z-score": -0.0554},
      {"smiles": "COc1ccc([Si](C)(C)[C@@H]2[C@@H](CC(=O)N(CCO)Cc3ccccc3)O[C@]3(C(=O)N(c4ccccc4)c4ccccc43)[C@H]2C)cc1", "z-score": -1.11},
      {"smiles": "O=C1OCC=C[C@H]2OC34C=CCN(c5ccc(Cl)cc5)C(=O)[C@H]3N(CCO)C(=O)[C@@H]4[C@@H]12", "note": "(stereo partly specified)", "z-score": -0.435},
      {"smiles": "O=C1OCCC=C[C@H]2OC34C=CCN(Cn5nnc6ccccc65)C(=O)[C@H]3N(CCCCCCO)C(=O)[C@@H]4C12", "note": "(stereo partly specified)", "z-score": -0.667},
      {"smiles": "CC(C)(C)N1CC=CC23O[C@@H]4C=CCOC(=O)[C@@H]4[C@H]2C(=O)N(CCCCCCO)[C@@H]3C1=O", "note": "(stereo partly specified)", "z-score": -0.156},
      {"smiles": "[N-]=[N+]=NCc1ccccc1[C@H]1OC(c2ccc(OCCCO)cc2)=N[C@@]1(CCS(=O)(=O)c1ccccc1)C(=O)NCC(O)CO", "note": "(stereo partly specified)", "z-score": -0.0433},
      {"smiles": "C=C(/C(=C/C[C@H](OC(C)=O)c1cccc(OCCO)c1)c1cnc2ccccc2c1)C(C)C", "z-score": -0.192},
      {"smiles": "COCCOC(=O)N1C(=O)[C@@]2(c3cc(C#CCCO)ccc31)[C@H](c1ccccc1OCCO)N1[C@H](c3ccccc3)[C@H](c3ccccc3)OC(=O)[C@H]1[C@@H]2C(=O)Nc1nc2ccccc2s1", "z-score": 0.0686},
      {"smiles": "Cc1cc(C)c(C(O)C2C=CC3C(=O)NC(=O)C3N2Nc2ccc(Cl)cc2Cl)c(C)c1", "note": "(stereo unspecified)", "z-score": 0.73},
      {"smiles": "C=C(COC)/C(=C/C[C@H](OC(=O)c1ccncc1)c1ccccc1OCCO)c1cnc2ccccc2c1", "z-score": -0.446},
      {"smiles": "CCOC(=O)C1=CC[C@@H](c2ccccc2C(F)(F)F)N(S(=O)(=O)c2ccc(C)cc2)[C@H]1c1ccc(C#N)cc1", "z-score": 0.479},
      {"smiles": "OCC1CC(c2ccccc2)=NO1", "note": "(stereo unspecified)", "z-score": -0.582},
      {"smiles": "CC(C)(C)OC(=O)CC[C@]1(C(=O)NCC(O)CO)N=C(c2ccc(OCCCO)cc2)O[C@H]1c1ccccc1", "note": "(stereo partly specified)", "z-score": -0.703},
      {"smiles": "COCCOC(=O)N1C(=O)[C@@]2(c3cc(C#Cc4ccc(OC)cc4)ccc31)[C@H](c1ccccc1OCCO)N1[C@H](c3ccccc3)[C@H](c3ccccc3)OC(=O)[C@H]1[C@@H]2C(=O)N1CCCCCCC1", "z-score": -0.434},
      {"smiles": "O=C1C2C=CC(C(O)c3ccccc3)N(Nc3ccccc3F)C2C(=O)N1c1ccccc1", "note": "(stereo unspecified)", "z-score": 0.237},
      {"smiles": "CO[C@]12C=C(Br)[C@@H](C[C@@H]1c1cccc(C)c1)[C@@]1(CO1)C2=O", "z-score": -0.545},
      {"smiles": "Cn1cccc1C(O)C1C=CC2C(=O)NC(=O)C2N1Nc1ccc(Cl)cc1Cl", "note": "(stereo unspecified)", "z-score": 0.702},
      {"smiles": "C=C(C(=O)CC[C@@H](OC(C)=O)c1ccc(CO)o1)C(C)C", "z-score": 0.257},
      {"smiles": "COCCOC(=O)N1C(=O)[C@@]2(c3cc(C#Cc4ccc(OC)cc4)ccc31)[C@H](C(=O)Nc1nc3ccccc3s1)[C@H]1C(=O)O[C@H](c3ccccc3)[C@H](c3ccccc3)N1[C@@H]2c1ccc(O)cc1", "z-score": -0.519},
      {"smiles": "CCCCCCCCCCC(O)C1C=CC2C(=O)N(C)C(=O)C2N1NC(=O)OC(C)(C)C", "note": "(stereo unspecified)", "z-score": 1.91},
      {"smiles": "COC(=O)c1ccc([C@H](NC(=O)c2ccco2)[C@]2(C)C[C@H]2C2CCCCC2)cc1", "z-score": 0.089}
    ]}
  ]
}
